# In PubChem BioAssay (EPA / NIEHS):
# Several values for one entry are separate records, joined by “and”; a condition that tells them apart may be missing. Equal values may be shown once. Where a structure was tested more than once in an assay, its records may differ in their call. Activity calls are given as the source filed them. Rule for the calls: active = hit-call score of the fitted dose curve at least 0.9, where 1 is the maximum; inactive = score below 0.9.
# Assay: CCTE_Shafer_MEA_dev_per_network_spike_spike_number_mean: CCTE's Neural Network Formation Assay for Mean Number of Spikes in a Network Spike, Shafer Lab (AID 2284053)
# Description: CCTE_Shafer_MEA_dev assay is conducted using Axion Biosystems 48 well microelectrode array (MEA) plates and Maestro recording system. Each well of the MEA plate contains a grid of 16 microelectrodes embedded in the culture surface. Electrically active cells, such as neurons, can be cultured over the electrodes, and electrical activity in these cells can be recorded extracellularly. The spontaneous firing of neurons is captured from each electrode on a microsecond timescale providing both temporally and spatially precise data. […] The CCTE_Shafer_MEA_dev assay uses primary cultures of rat cortical neurons. Recordings are made on days post-plating 5, 7, 9 and 12. As these cultures mature over time, neural networks develop functional activity and form cohesive networks in which electrical activity can be highly coordinated. CCTE_Shafer_MEA_dev_per_network_spike_spike_number_mean is 1 of 19 assay components of the CCTE_Shafer_MEA_dev assay. It measures the average number of spikes (action potential firings) in a network spike (temporally-clustered group of spikes across multiple electrodes) as the number of spikes that occur within a 0.05 s time window at the peak of a network spike divided by the total number of network spikes during a recording in a microelectrode array (MEA) using Axion Biosystems Maestro 768 channel amplifier with the AxIS adaptive spike detector. To collapse across multiple recordings made on days post-plating 5, 7, 9 and 12, the trapezoidal area-under-the-curve of the component is calculated.Data from the assay component CCTE_Shafer_MEA_dev_per_network_spike_spike_number_mean was analyzed into 1 assay endpoint. This assay endpoint, CCTE_Shafer_MEA_dev_per_network_spike_spike_number_mean, was analyzed in the negative analysis fitting direction relative to DMSO as the negative control and baseline of activity. Using a type of functional reporter, gain or loss-of-signal activity can be used to understand electrical activity.
# On the day prior to culture, each well was coated thoroughly with 150 uL of 0.05% polyethyleneimine (PEI, Sigma Cat P3143) in 50 mM HEPES (Sigma Cat H7523) at a pH of 8. The plate was incubated at 37C for one hour. PEI was rinsed out with 500 uL of sterile water three times. Plates were stored at 4C until the day of culture. This culture was plated at a seeding density of 1.5 x 10^5 cells/well on a 48-well MEA plate, prepared as described above. Cells were administered via a 25 uL media/laminin ([…]; Sigma Cat L2020-1MG) drop directly onto the microelectrode array, as adding the cells with the laminin results in better attachment than pre-coating with laminin. After 2 hours, an additional 475 uL of cortical media was added and the cells returned to the incubator. Exposure starts at day 0 of plating and is continued over twelve days of network development until the experiment is terminated. Cells are fed with fresh medium on DIV 5 and 9, following the recordings on those days. The entire volume of media in the well is exchanged and any vehicle or compound treatment is renewed. Complete details are found in OP-NHEERL/ISTD/SBB/TJS/2015-03-r0 (available on request, email shafer.tim@epa.gov). Measurement of the electrical activity is non-invasive, and recordings can be made from the same plate over multiple different days of the culture. In cortical neurons, this allows for the measurement of extracellular action potentials over the period during which networks form in the MEA plate.
SMILES,outcome,AC50
COCCO,inactive,–
S=C(S)NCCNC(=S)S.[Mn+2].[S-]C([S-])=NCCN=C([S-])[S-].[Zn+2],inactive,–
CC(C)(c1ccc(O)cc1)c1ccc(O)cc1,inactive,15 µM (active)
CCCCOCCOCCOCc1cc2c(cc1CCC)OCO2,inactive,–
C#CCOC(=O)[C@@H](C)Oc1ccc(Oc2ncc(Cl)cc2F)cc1,inactive,–
CSC(=O)c1cccc2nnsc12,inactive,–
OB(O)O,inactive,–
Cc1nn(C)c(Oc2ccccc2)c1C=NOCc1ccc(C(=O)OC(C)(C)C)cc1,–,0.00249 µM (active)
O=C(O)c1ccccc1,inactive,–
CC1(C)C(C=C(Cl)Cl)C1C(=O)OCc1cccc(Oc2ccccc2)c1 (stereo not given),–,17.3 µM (active) and 10.1 µM (active)
CCCN(CCC)C(=O)SCC,inactive,–
CCCCC(CC)CN1C(=O)C2C3C=CC(C3)C2C1=O (stereo not given),inactive,–
CCN(CC)C(=O)c1cccc(C)c1,inactive,–
Oc1ccc(C(c2ccc(O)cc2)C(Cl)(Cl)Cl)cc1,–,3.73 µM (active)
